Data from PubChem BioAssay (NCI).
Compounds without any hit were thinned out: in the full panel of roughly 83,000, 20% have a hit.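 Cell lines were cultured in 96-well plates, exposed to a single compound concentration, and assessed for percent growth 48 hours later.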 Values without a mark were called inactive. Calls of active or inactive are those of the source. Rule for the calls: active = growth percent below 10; inactive = the rest.

Each compound was assayed on K-562 leukemia (assay: NCI-60 one-dose screen, 48 h (100 = growth as untreated, 0 = no growth, -100 = all killed)). Conditions: 10 µM.

Compound	growth
CN(C)CCOc1nc2ccccc2c2c1-c1ccc(Cl)cc1C2=O	-29.9% (active)
CCOC(=O)C(CSC(c1ccccc1)(c1ccccc1)c1ccccc1)NC(=O)C(CSC(c1ccccc1)(c1ccccc1)c1ccccc1)NC(c1ccccc1)(c1ccccc1)c1ccccc1 (stereo unspecified)	112%
O=C1OCC2=C1C(c1cccc(Cl)c1)c1cc3c(cc1N2CCO)CCC3 (stereo unspecified)	16.7%
O=C(Nc1ccc(Cl)cc1)N1NC(c2ccc(Cl)cc2)C=C1c1ccccc1 (stereo unspecified)	103%
S=c1[nH]ccn1-c1c(Cl)cccc1Cl	103%
O=S(=O)(NCCCNc1nccc(-c2c(-c3ccc(F)cc3)nc3sccn23)n1)c1ccc(F)cc1	13.5%
COc1cc2cc3c(nc2cc1OC)CCN3Cc1ccc(NC(=O)c2ccc(Cl)c(C(F)(F)F)c2)cc1	94.7%
CN(C)C(=S)N/N=C\C=N/NC(=S)N(C)C	1.44% (active)
COc1cc(Cl)cc(-c2nn(-c3cccc(NC(=O)c4ccc(Cl)c(Cl)c4)c3)cc2-c2ccncc2)c1	46.3%
CCCCCCCCCCCCCCCC(=O)OC1[C@@H](OC(=O)CCCCCCCCCCCCCCC)[C@@H](C(=O)N[C@@H](CCCCN)C(=O)OC)O[C@H]1n1cnc2c(=O)[nH]c(NC(=O)C(C)C)nc21 (stereo partly specified)	82.9%
CSc1nn(-c2ccccc2)c2ncnc(Oc3ccccc3)c12	96.5%
COc1ccc(/C=C/C(=O)Nc2ccc(-c3nc4ccc(OC)cc4s3)cc2)cc1	95.7%
O=C(/C=C/c1cc2ccccc2[nH]c1=O)c1ccc2c(c1)OCO2	87.4%
COc1ccc(N2C(=O)C3c4[nH]c5ccc(OCc6ccccc6)cc5c4C4CCC(C(C)C)CC4C3C2=O)cc1 (stereo unspecified)	117%
COc1cc(C(=C2O[C@@H]([C@H]3COC(C)(C)O3)[C@H]3OC(C)(C)O[C@@H]23)c2cc(OC)c(OC)c(OC)c2)cc(OC)c1OC	91.8%
COc1ccccc1/C=C/C(=O)c1ccccc1	6.19% (active)
COc1ccc(C2=Nc3c(C)nn(-c4ccccc4)c3NC(c3ccc(Oc4ccnc5cc(Cl)ccc45)c(OC)c3)C2)cc1 (stereo unspecified)	62.2%
NC(=O)SCC(=O)Nc1ccc(S(N)(=O)=O)cc1	108%

Compound	growth
c1ccc([I+]c2ccccc2)cc1	42.2%
CCN1CCCC1CNC(=O)c1ncc(-c2ccc(C(F)(F)F)cc2)c(NC2CCCCCC2)n1 (stereo unspecified)	8.32% (active)
Cc1ccc(N=Nc2c(N)nc(N)[nH]c2=O)cc1C	90.9%
COc1ccc(/C=C2/CN(C(=O)c3ccc(C)cc3)C/C(=C\c3ccc(OC)cc3)C2=O)cc1	23.7%
COc1cc(-c2cc(/C=C3\C(=O)Nc4cc(Cl)ccc43)[nH]n2)cc(OC)c1OC	23.4%
O=C(Nc1cccc(-n2cc(-c3ccncc3)c(-c3ccc(O)c(Cl)c3)n2)c1)c1ccc(N2CCOCC2)c(C(F)(F)F)c1	3.17% (active)
COc1ccccc1CNCCCN1C(=O)c2ccc3c4c(ccc(c24)C1=O)C(=O)N(CCCN)C3=O	-22.7% (active)
N=c1c2c(-c3ccccc3)c(-c3ccccc3)n(Cc3ccccc3)c2ncn1CCCO	-0.624% (active)
CCCC(F)C(=O)O (stereo unspecified)	97.6%
O=C(N/N=C\c1cc(Cl)ccc1[N+](=O)[O-])c1ccco1	102%
COC(=O)c1ccc(=O)oc1	86.8%
Oc1[nH]c2ccc(Cl)cc2c1/C=c1/ccc2c(c1)N=C(c1cc(F)cc(F)c1)N=2	14.8%
CN(Cc1ccccc1)Cc1ccc([N+](=O)[O-])cc1I	91.7%
O=C(CCCCC(=O)Nc1ccc2c(c1)/C(=C/c1ccc[nH]1)C(=O)N2)NO	85%
O=C1/C(=C/c2ccc(Cl)cc2)SC(=Nc2ccc(Cl)cc2)N1Cc1nc2ccccc2[nH]1	58.2%
O=C(C[P+](c1ccccc1)(c1ccccc1)c1ccccc1)C[P+](c1ccccc1)(c1ccccc1)c1ccccc1	-34.2% (active)
N=C(N)c1ccc(-c2ccc(-c3ccccc3)o2)nc1	30.2%
COc1cc(/C=C2\CCCC3=C2N=C2SC=NN2C3c2cc(OC)c(OC)c(OC)c2)cc(OC)c1OC (stereo unspecified)	8.28% (active)

The compounds below were run on MALME-3M melanoma in the same assay as above. Conditions: 10 µM.

Compound	growth
CCOC(=O)C(CSC(c1ccccc1)(c1ccccc1)c1ccccc1)NC(=O)C(CSC(c1ccccc1)(c1ccccc1)c1ccccc1)NC(c1ccccc1)(c1ccccc1)c1ccccc1 (stereo unspecified)	108%
O=C(Nc1ccc(Cl)cc1)N1NC(c2ccc(Cl)cc2)C=C1c1ccccc1 (stereo unspecified)	100%
S=c1[nH]ccn1-c1c(Cl)cccc1Cl	109%
O=S(=O)(NCCCNc1nccc(-c2c(-c3ccc(F)cc3)nc3sccn23)n1)c1ccc(F)cc1	48.5%
CCn1cc(C(=O)O)c(=O)c2cnc(N3CCCC3)nc21	92.8%
COc1cc2cc3c(nc2cc1OC)CCN3Cc1ccc(NC(=O)c2ccc(Cl)c(C(F)(F)F)c2)cc1	68.8%
CN(C)C(=S)N/N=C\C=N/NC(=S)N(C)C	58.5%
COc1cc(Cl)cc(-c2nn(-c3cccc(NC(=O)c4ccc(Cl)c(Cl)c4)c3)cc2-c2ccncc2)c1	96.4%
CCCCCCCCCCCCCCCC(=O)OC1[C@@H](OC(=O)CCCCCCCCCCCCCCC)[C@@H](C(=O)N[C@@H](CCCCN)C(=O)OC)O[C@H]1n1cnc2c(=O)[nH]c(NC(=O)C(C)C)nc21 (stereo partly specified)	98.5%
CSc1nn(-c2ccccc2)c2ncnc(Oc3ccccc3)c12	104%
O=C(/C=C/c1cc2ccccc2[nH]c1=O)c1ccc2c(c1)OCO2	78%
COc1ccc(N2C(=O)C3c4[nH]c5ccc(OCc6ccccc6)cc5c4C4CCC(C(C)C)CC4C3C2=O)cc1 (stereo unspecified)	107%
COc1cc(C(=C2O[C@@H]([C@H]3COC(C)(C)O3)[C@H]3OC(C)(C)O[C@@H]23)c2cc(OC)c(OC)c(OC)c2)cc(OC)c1OC	123%
COc1ccccc1/C=C/C(=O)c1ccccc1	90.8%
COc1ccc(C2=Nc3c(C)nn(-c4ccccc4)c3NC(c3ccc(Oc4ccnc5cc(Cl)ccc45)c(OC)c3)C2)cc1 (stereo unspecified)	95.6%
c1ccc([I+]c2ccccc2)cc1	50.5%
CCN1CCCC1CNC(=O)c1ncc(-c2ccc(C(F)(F)F)cc2)c(NC2CCCCCC2)n1 (stereo unspecified)	54%
Cc1ccc(N=Nc2c(N)nc(N)[nH]c2=O)cc1C	89.9%
COc1ccc(/C=C2/CN(C(=O)c3ccc(C)cc3)C/C(=C\c3ccc(OC)cc3)C2=O)cc1	91.4%
COc1cc(-c2cc(/C=C3\C(=O)Nc4cc(Cl)ccc43)[nH]n2)cc(OC)c1OC	-22.9% (active)
O=C(Nc1cccc(-n2cc(-c3ccncc3)c(-c3ccc(O)c(Cl)c3)n2)c1)c1ccc(N2CCOCC2)c(C(F)(F)F)c1	21.3%
COc1ccccc1CNCCCN1C(=O)c2ccc3c4c(ccc(c24)C1=O)C(=O)N(CCCN)C3=O	-94.1% (active)
CCCC(F)C(=O)O (stereo unspecified)	103%
O=C(N/N=C\c1cc(Cl)ccc1[N+](=O)[O-])c1ccco1	125%
COC(=O)c1ccc(=O)oc1	101%
CN(Cc1ccccc1)Cc1ccc([N+](=O)[O-])cc1I	84%
O=C(CCCCC(=O)Nc1ccc2c(c1)/C(=C/c1ccc[nH]1)C(=O)N2)NO	17.5%
O=C1/C(=C/c2ccc(Cl)cc2)SC(=Nc2ccc(Cl)cc2)N1Cc1nc2ccccc2[nH]1	48.9%
O=C(C[P+](c1ccccc1)(c1ccccc1)c1ccccc1)C[P+](c1ccccc1)(c1ccccc1)c1ccccc1	-86.5% (active)
N=C(N)c1ccc(-c2ccc(-c3ccccc3)o2)nc1	91.9%
